Results on eight compounds are retold here after PubChem BioAssay (NCI).

Compounds without any hit were thinned out: in the full panel of roughly 83,000, 20% have a hit.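 Negative percent growth values reflect cell death: -40 means 40% of the cells present at the start died, and -100 means all died.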 A number with no mark means an inactive call. Active and inactive are the calls of the source. The calls were made as follows: active = growth percent below 10; inactive = the rest.

Some test systems named below: HCT-15 colon; HT29 colon; SNB-75 CNS; SNB-19 CNS; U251 CNS; PC-3 prostate; SK-MEL-5 melanoma; UACC-62 melanoma; LOX IMVI melanoma; SK-MEL-28 melanoma; SK-MEL-2 melanoma; EKVX NSCLC; SN12C renal; UO-31 renal; TK-10 renal; ACHN renal; CAKI-1 renal; A498 renal; CCRF-CEM leukemia; MOLT-4 leukemia.
Experiment in all cases: NCI-60 one-dose screen, 48 h (100 = growth as untreated, 0 = no growth, -100 = all killed)
Common to all, as to details: 10 µM unless noted

Turning to `C=CCn1c(SCC(=O)Nc2ccc(C(=O)/C=C/c3ccc(C)cc3)cc2)nnc1-c1c[nH]c2ccccc12`, the growth with HCT-15 colon was 71.5%; in the assay on HT29 colon it was 101%; with SNB-75 CNS, 97.4%; with SNB-19 CNS, 87.5%; with U251 CNS, 92.2%; with PC-3 prostate it was 66.5%. Besides, the growth with SK-MEL-5 melanoma was 69.2%; with UACC-62 melanoma, 67.9%; in the assay with LOX IMVI melanoma, 20.9%; in the assay with SK-MEL-28 melanoma, 96%; with SK-MEL-2 melanoma, 97.3%; in the assay with EKVX NSCLC, 61.9%. Besides, the growth in the assay on SN12C renal was 83.6%; in the assay on UO-31 renal it was 54.2%; with TK-10 renal, 114%; in the assay with ACHN renal, 83.4%; with CAKI-1 renal it was 85.4%; in the assay on A498 renal, 95.1%. Further, the figures for the growth with CCRF-CEM leukemia and with MOLT-4 leukemia were 83.1% and 60.7%, respectively.
`CCOc1cccc(-c2nc3sccn3c2-c2ccnc(S(C)(=O)=O)n2)c1`: the growth with HCT-15 colon was 76.8%; in the assay on HT29 colon it was 99.6%; in the assay with SNB-75 CNS, 98.4%; in the assay on SNB-19 CNS, 91.8%; in the assay on U251 CNS, 103%; in the assay on PC-3 prostate it was 96.9%. The growth in the assay on SK-MEL-5 melanoma was 99.3%; with UACC-62 melanoma, 89.6%; in the assay on LOX IMVI melanoma it was 78.6%; with SK-MEL-28 melanoma, 90.5%; in the assay on SK-MEL-2 melanoma, 108%; with EKVX NSCLC, 101%. The growth in the assay with SN12C renal was 98.4%; in the assay on UO-31 renal, 97.1%; in the assay with TK-10 renal, 119%; in the assay on ACHN renal, 87.6%; in the assay with CAKI-1 renal, 86.3%; with A498 renal it was 73.3%. For the same compound, the values for the growth with CCRF-CEM leukemia and in the assay on MOLT-4 leukemia were 99.6% and 101%, respectively.
Consider `N=c1c2cc(-c3ccccc3)oc2ncn1/N=C/c1ccc(Br)cc1`, for which the growth in the assay with HCT-15 colon is 57.9%; in the assay with HT29 colon, 102%; in the assay on SNB-75 CNS, 58%; in the assay with SNB-19 CNS it was 74.9%; with U251 CNS, 45.9%; in the assay with PC-3 prostate it was 75.3%. Moreover, the growth with SK-MEL-5 melanoma was 97.1%; in the assay on UACC-62 melanoma, 90.4%; in the assay with LOX IMVI melanoma, 45.3%; in the assay on SK-MEL-28 melanoma, 77.8%; in the assay on SK-MEL-2 melanoma, 104%; in the assay on EKVX NSCLC, 79.4%. Further, the growth was 60% in the assay with SN12C renal; 85.4% in the assay on UO-31 renal; 111% with TK-10 renal; 19.3% in the assay on ACHN renal; 88.5% in the assay with CAKI-1 renal; 80.4% in the assay on A498 renal. Besides, the growth with CCRF-CEM leukemia was 68.7%; in the assay with MOLT-4 leukemia it was 85%.
As for `COc1ccc(CCOc2cc3c(cc2OC)CCN(C(=O)NCc2cocn2)C3c2ccc(C)cc2C)cc1` (stereo not given), the growth with HCT-15 colon was 5.53% (active); in the assay on HT29 colon it was -2.64% (active); in the assay with SNB-75 CNS, 39.2%; with SNB-19 CNS, 22%; in the assay with U251 CNS it was 5.74% (active); in the assay with PC-3 prostate, 20.1%. Besides, the growth with SK-MEL-5 melanoma is -43.2% (active); in the assay on UACC-62 melanoma, 24%; in the assay with LOX IMVI melanoma, 1.85% (active); in the assay on SK-MEL-28 melanoma it was 38.7%; with SK-MEL-2 melanoma it was -7.32% (active); in the assay with EKVX NSCLC, 39.7%. The growth with SN12C renal was 19.7%; in the assay with UO-31 renal, 24.7%; in the assay with TK-10 renal it was 49.8%; in the assay with ACHN renal, 18.5%; in the assay with CAKI-1 renal it was 13.2%; in the assay on A498 renal, -2.94% (active). Besides, the growth in the assay with CCRF-CEM leukemia is 26.4%; in the assay with MOLT-4 leukemia, 21.8%.
Regarding `Cc1[nH]c(C(=O)Nc2ccccc2OCc2cccc(C(=O)N3CCC[C@@H](N)C3)c2)c(Cl)c1Cl`, the growth in the assay with HCT-15 colon is -78.6% (active); in the assay with HT29 colon, -71.9% (active); in the assay with SNB-75 CNS it was -96.3% (active); in the assay on SNB-19 CNS, -84.4% (active); in the assay on U251 CNS it was -83.9% (active); in the assay with PC-3 prostate, -88.9% (active). Further, the growth is -97.7% (active) with SK-MEL-5 melanoma; -90.8% (active) in the assay on UACC-62 melanoma; -90% (active) in the assay with LOX IMVI melanoma; -84.6% (active) in the assay with SK-MEL-28 melanoma; -74.1% (active) in the assay on SK-MEL-2 melanoma; -93.4% (active) with EKVX NSCLC. Also, the growth with SN12C renal is -79.4% (active); with UO-31 renal, -89.5% (active); with TK-10 renal, -90.2% (active); with ACHN renal, -96.4% (active); in the assay with CAKI-1 renal it was -92.8% (active); in the assay with A498 renal, 56.2%. Besides, the growth in the assay with CCRF-CEM leukemia is -26.6% (active); in the assay on MOLT-4 leukemia it was -55.2% (active).
Turning to `CNC1CCc2c(sc(NC(=O)c3ccc(C(C)(C)C)cc3)c2C(N)=O)C1` (stereo not given), the growth in the assay on HCT-15 colon is 4.54% (active); in the assay on HT29 colon, -0.193% (active); in the assay with SNB-75 CNS, 78.8%; in the assay with SNB-19 CNS, 55.6%; in the assay on U251 CNS it was 3.54% (active); with PC-3 prostate, 40%. Also, the growth with SK-MEL-5 melanoma is 83.6%; in the assay with UACC-62 melanoma, 60.5%; in the assay with LOX IMVI melanoma it was -88.1% (active); with SK-MEL-28 melanoma, 63.2%; in the assay on SK-MEL-2 melanoma, 72.8%; in the assay on EKVX NSCLC, 54.6%. For the same compound, the growth with SN12C renal is 69.2%; in the assay on UO-31 renal, 79.5%; in the assay on TK-10 renal, 101%; in the assay on ACHN renal, 37%; in the assay with CAKI-1 renal it was 42.4%; in the assay with A498 renal it was 73.9%. The growth in the assay on CCRF-CEM leukemia is 11.5%; with MOLT-4 leukemia, 0.786% (active).
Take `NC(=O)c1cccc(-n2ccc3cc(NC(=O)Nc4ccc(N5CCOCC5)c(C(F)(F)F)c4)ccc32)n1`: the growth with HCT-15 colon is 10.4%; with HT29 colon, 4.89% (active); in the assay on SNB-75 CNS, -24.4% (active); with SNB-19 CNS it was 2.44% (active); with U251 CNS, 0.717% (active); in the assay with PC-3 prostate, 5.77% (active). For the same compound, the growth with SK-MEL-5 melanoma was -79.6% (active); with UACC-62 melanoma it was -16.1% (active); with LOX IMVI melanoma, -10.9% (active); in the assay with SK-MEL-28 melanoma, -0.669% (active); in the assay with SK-MEL-2 melanoma, 1.78% (active); in the assay with EKVX NSCLC, 11.2%. The growth is 14.1% in the assay with SN12C renal; 4.85% (active) with UO-31 renal; -7.65% (active) in the assay with TK-10 renal; 11.6% in the assay on ACHN renal; 6.33% (active) in the assay on CAKI-1 renal; -57.1% (active) in the assay on A498 renal. Further, the results for the growth in the assay on CCRF-CEM leukemia and with MOLT-4 leukemia were 1.21% (active) and -38.9% (active), respectively.
Take `CCN(CC)c1ccc2c(c1)Oc1nc(N)c(C#N)c(N)c1C2Sc1ccc(F)cc1` (stereo not given): the growth in the assay on HCT-15 colon is -84.8% (active); in the assay with HT29 colon, -42.4% (active); with SNB-75 CNS it was -3.74% (active); in the assay with SNB-19 CNS, -94.9% (active); with U251 CNS it was -73.4% (active); in the assay with PC-3 prostate it was -74% (active). Moreover, the growth in the assay on SK-MEL-5 melanoma is -96.2% (active); with UACC-62 melanoma it was -52.5% (active); with LOX IMVI melanoma it was -92.6% (active); with SK-MEL-28 melanoma, -62% (active); with SK-MEL-2 melanoma, -61.3% (active); in the assay with EKVX NSCLC, -85.8% (active). In addition, the growth with SN12C renal is -77.8% (active); with UO-31 renal it was -99.5% (active); with TK-10 renal it was -33.6% (active); in the assay with ACHN renal, -91% (active); with CAKI-1 renal, -81.9% (active); in the assay on A498 renal, -1.93% (active). Also, the figures for the growth in the assay with CCRF-CEM leukemia and with MOLT-4 leukemia were -23% (active) and -12.8% (active), respectively.
